Assay outcomes deposited in PubChem BioAssay by several laboratories.
Rows were chosen to be rich in hits. Some 2.2% of all compounds tested hit in one or more screens of this group.
Mot1-301 SUMO: blocks SUMOylation pathway, rescuing yeast Mot1-301 growth; S. cerevisiae Mot1-301 growth rescue, ATP luminescence, 38.5C; percent above DMSO median, 100 means doubled; growth rescue, % at 18.8 µM; actives 1% (n = 320,000);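 active means every valid replicate shows activation above 250% relative to neutral control wells; inactive means the rest, any valid replicate at or below 250%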;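 further: OY570 slx delta 5 strain wells were the positive control but not used for scaling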
PHOSPHO1 block: inhibitors of human PHOSPHO1 phosphatase. Q8TCT1. recombinant PHOSPHO1, absorbance phosphatase assay. inhibition, % at 13.3 µM. actives 1.1% (n = 290,000); in the data active means inhibition above about 60%
pCIP destab: p/CIP protein destabilization; Q05BA5; F442A p/CIP-EGFP cells, EGFP fluorescence, 16 h; decrease of EGFP signal, % at 10 µM; actives 0.01% (n = 290,000); AID 1984;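 active means EGFP signal decrease of at least 30% at 10 µM or well 3 SD below plate mean, unless failing retest; inactive means the rest, including hits failing retest or dose response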
JMJD2C inh: human JMJD2C demethylase inhibition. Q9H3R0. GST-JMJD2C(1-420) H3K9me3 demethylation, DELFIA europium. inhibition, % at 2.35 µM. actives 0.069% (n = 330,000);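 active means more than half of a compound's replicate wells show inhibition beyond 50%, single wells judged on their own value; inconclusive means some, but no more than half, of replicates pass 50% inhibition; inactive means no replicate passes 50% inhibition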;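 further: signal counts dimethyl H3K9 product captured on neutravidin plate; 0% = median of DMSO wells and 100% = 0.3 times that DMSO median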
Target sequence (Q9H3R0 1-420 limits assumed): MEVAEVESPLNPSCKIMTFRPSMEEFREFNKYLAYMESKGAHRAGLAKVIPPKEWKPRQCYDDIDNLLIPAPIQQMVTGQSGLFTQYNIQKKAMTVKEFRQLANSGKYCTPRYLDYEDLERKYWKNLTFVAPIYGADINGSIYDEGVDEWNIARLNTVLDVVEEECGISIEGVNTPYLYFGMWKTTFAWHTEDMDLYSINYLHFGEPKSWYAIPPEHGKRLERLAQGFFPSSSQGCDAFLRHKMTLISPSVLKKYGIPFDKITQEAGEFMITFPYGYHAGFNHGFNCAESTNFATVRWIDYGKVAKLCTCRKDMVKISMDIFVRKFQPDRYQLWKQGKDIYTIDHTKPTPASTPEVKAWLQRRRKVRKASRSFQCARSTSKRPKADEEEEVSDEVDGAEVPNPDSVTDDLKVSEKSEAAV
PvdQ inh: blocks Pseudomonas aeruginosa PvdQ acylase activity | purified PvdQ acylase, fluorescence plate reader | inhibition, % at 10 µM | actives 0.063% (n = 340,000); in the data active means inhibition above about 30%, passing the limit was not always enough; inconclusive means no clear call, values can overlap the other calls;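 further: 0% = vehicle neutral wells and 100% = reference inhibitor wells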
HDAC3 inh: blocks human histone deacetylase 3 | actives 0.15% (n = 320,000) | inhibition, % at 8.3 µM | AID 2718 | O15379 | recombinant HDAC3, fluorogenic peptide/trypsin coupled, fluorescence; in the data active means inhibition above about 26%, passing the limit was not always enough; inconclusive means no clear call, values can overlap the other calls
Yeast Mot1 SUMO: SUMO pathway inhibitors in yeast Mot1-301 growth; shares compounds with Mot1-301 SUMO; S. cerevisiae Mot1-301 galactose growth, ATP luminescence, 24 h; -100 = growth of slx-deleted rescue strain; growth activity, percent, % at 42 µM; 2,300 tested, under 10 active;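 active means Signal drops as the depositor expects, and the fitted half-maximal dose is no more than ten times the top valid tested dose; inconclusive means Poor fit, or a flat curve whose signal drops by 30% to 70%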;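 further: more negative values mean stronger growth rescue toward the control strain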
Starred values were filed as active, the others as inactive; ? = inconclusive; / = no result given; + = active, no number; [ ] = another dose, or the depositor's remark.

SMILES	Mot1-301 SUMO	PHOSPHO1 block	pCIP destab	JMJD2C inh	PvdQ inh	HDAC3 inh	Yeast Mot1 SUMO
O=C(CSc1ncccn1)c1ccccc1Br	436*	61*	-2	-8	4	6	-1
CN1C(=O)/C(=C\c2ccco2)N=C1c1ccc(Cl)cc1Cl	5	-21	0	-1	0	1	/
NS(=O)(=O)c1cccc(NC(=O)CSc2nnnn2-c2ccccc2)c1	375*	30	-14	-3	4	-2	0
CCSc1nc2sc3c(c2c(=O)[nH]1)CCCC3	25	2	-16	3	-3	1	/
COc1ccc(C(=O)OCC(=O)c2ccccc2)cc1S(=O)(=O)N1CCOCC1	+	5	-24	32	2	10	0
CC(=O)c1c(C)[nH]c(C(=O)COC(=O)COc2ccccc2F)c1C	-8	/	/	0	-6	-3	/
COc1ccccc1-c1nn2c(-c3ccco3)nnc2s1	-4	9	-19	-4	-10	1	/
COc1cccc(/C=C2\SC(N3CCC(C)CC3)=NC2=O)c1OC	615*	9	2	3	-8	10	0
Cc1ccc(C(C(=O)Nc2ccc3c(c2)OCO3)N(C)C(=O)Cc2c[nH]c3ccccc23)cc1 (stereo not drawn)	756*	-7	-10	-3	12	3	0
CCN(C(=O)Nc1ccccc1OC)c1c(N)n(Cc2ccccc2)c(=O)[nH]c1=O	471*	-4	-1	4	2	-8	0
Cc1ccc2cccc(NC(=S)NC(=O)c3ccnn3C)c2n1	-6	-23	-8	1	-6	5	/
CCOC(=O)c1c(C)[nH]c(C(=O)COC(=O)c2ccncc2)c1C	+	16	-11	-4	-14	-5	0
COC(=O)C1Cc2ccccc2CN1S(=O)(=O)c1ccc(F)cc1 (stereo not drawn)	2	24	3	-4	-3	-5	/
Cc1ccc(C(=O)O)cc1[N+](=O)[O-]	365*	/	/	-6	-19	3	-1
O=C/C=C/c1coc2ccc3ccccc3c2c1=O	12	28	-4	1	/	-1	/
COc1ccccc1C(=O)NC(=O)COC(=O)Cc1ccccc1[N+](=O)[O-]	617*	/	/	2	-8	2	-1
Cc1cc(=O)oc2cc(OC(=O)CCCCCN3C(=O)c4ccccc4C3=O)ccc12	253	-7	-4	-8	-8	-13	/
COc1ccc(-n2c(-c3ccc(Cl)cc3)c[nH]c2=S)cc1	33	-23	-4	-33	-11	0	/
CN1CCCN(S(=O)(=O)c2ccc(O)c(C(=O)O)c2)CC1	3	39	-6	-2	0	-5	/
O=C(CCN1CCCO1)NC1CCCc2c1cnn2-c1ccccc1F (stereo not drawn)	-5	12	1	2	-6	-6	/
COc1ccc2[nH]c3c(=O)n4c(nc3c2c1)SCCC4	0	-10	2	-22	-3	14	/
O=C(CCC(=O)OC(C(=O)c1ccccc1)c1ccccc1)Nc1ccccc1 (stereo not drawn)	415*	23	3	7	-10	-1	-1[21 µM]
CCCCn1c(N)c(N(Cc2ccccc2OC)C(=O)c2c(CC)noc2C)c(=O)[nH]c1=O	395*	14	-8	-14	2	-3	1
COc1ccc(C(=O)CSc2nnc(CNC(=O)c3ccccc3)n2C)cc1	397*	-46	-13	-1	-2	3	1
CCOC(=O)N1CCC(NS(=O)(=O)c2ccc3c(c2)oc(=O)n3C)CC1	-9	4	-10	-1	10	-1	/
SMILES	Mot1-301 SUMO	PHOSPHO1 block	pCIP destab	JMJD2C inh	PvdQ inh	HDAC3 inh	Yeast Mot1 SUMO
CCCC(O)(CCC)C(=O)NNc1ccc(C)cc1	643*	24	0	-1	-8	4	0
CC(C)(Oc1ccc(Cl)cc1)C(=O)N(Cc1ccccc1)c1ccccn1	-11	1	0	11	-2	0	/
O=C(NCCCn1ccnc1)Nc1cccc2ccccc12	762*	-1	-7	3	1	-5	0
CC(NC(C(=O)c1ccccc1)c1ccccc1)c1ccccc1 (stereo not drawn)	/	/	/	/	6	/	/
CC(C)CC(=O)NNC(=O)C(C)C	-8	-10	8	1	-8	-1	/
COC(=O)c1ccc2[nH]c(C(C)(C)O)c(C)c2c1	684*	4	7	6	-19	6	0
COc1cc2c(cc1OC)C(c1ccccc1[N+](=O)[O-])N(C(C)=O)CC2 (stereo not drawn)	384*	-8	0	2	-11	14	0
CSc1ccc(Cl)c(C(=O)Nc2ccc(N3CCOCC3)cc2)c1	+	30	-3	-3	8	-4	0
COC(=O)C1(Cc2ccc(O)cc2)OC(=O)C(O)=C1c1ccc(O)cc1 (stereo not drawn)	381*	8	-3	-6	-12	-1	0
O=C(Cc1ccccc1)NNC(=O)Nc1ccccc1	-1	28	-17	-6	0	4	/
CCn1c(CSCc2ccc(F)cc2)nnc1SCC(=O)NCc1ccccc1	924*	64*	2	19	-9	1	0
Cn1c(CN2CCOCC2)nnc1SCC(=O)Nc1cc(Cl)ccc1Cl	611*	24	-12	0	-6	5	2
CC(=O)c1ccccc1OC(=O)COc1ccc(Cl)cc1C	84	-6	-5	3	5	5	/
CC(OC(=O)CCN1C(=O)C2CC=CCC2C1=O)C(=O)Nc1cccc(Cl)c1 (stereo not drawn)	6	/	/	-1	1	2	/
CS(=O)(=O)N1CCCC(C(=O)NCc2ccco2)C1 (stereo not drawn)	384*	29	-1	12	4	-10	0
C#CCn1c(=NC(=O)CN2C(=O)CCC2=O)sc2cccc(OC)c21	+	24	5	0	-10	/	1
O=c1cc(-c2ccccc2)nc(N2CCN(Cc3ccccc3)CC2)[nH]1	479*	16	-15	-14	-1	-6	0
COC(=O)CCN1CCC2CC1c1cc(-c3cccc(C)c3)ccc12 (stereo not drawn)	/	/	/	/	-6	/	/
Cc1sc(NC(=O)c2ccc(Br)s2)c(C(N)=O)c1C	408*	6	-6	1	7	8	-2
CCN1c2ccccc2-c2nc3ccccc3n2C1c1cccs1 (stereo not drawn)	103	-21	-1	-1	-12	-53	/
O=c1c2ccccc2[nH]c(=S)n1CCN1CCCC1	1	47	-4	-2	9	3	/
